ChEMBL document CHEMBL4513216, “Probing the Open Global Health Chemical Diversity Library for Multistage-Active Starting Points for Next-Generation Antimalarials” (ACS Infect Dis, 2020)
The campaign covered roughly 69,000 compounds. About 8,600 (12%) showed an effect of 50% or more. The list comes from a sample in which strong results are over-represented; it also holds similar structures and randomly drawn compounds.

Test system: Plasmodium berghei
Test: Screen against P. berghei liver stage (PbLuc), transformed with Luciferase, at 10uM
Format: functional, HepG2
Settings: tested at 10 uM

SMILES | INHIBITION
CC(C)n1ccnc1CN1CCCN(C(=O)c2cnc[nH]2)CC1 | 46.3%
O=c1[nH]cc(Nc2ccc(Cl)cc2)c(=O)[nH]1 | 15.4%
Cc1cc(Nc2cnccn2)nc(C2CCCN(CCO)C2)n1 (stereo not drawn) | 1.62%
C[C@@]1(O)CCN(Cc2cc[nH]n2)C[C@H]1Oc1cccc(F)c1 | 66.4%
Cc1ccc(Oc2ncccc2C(=O)N(C)CCCN(C)C)cc1 | 30.3%
CC(NC(=O)COc1ccccc1Cl)c1nnc2n1CCC2 (stereo not drawn) | -40.7%
CNC(=O)c1ccc(N(C)C2CCC2)nn1 | -107%
Cc1cnn(CC2CCCN2C(=O)c2ccc3[nH]c(=O)[nH]c3c2)c1 (stereo not drawn) | 17.5%
CSCC[C@H](NC(=O)N1CCC(Cc2ccccc2)CC1)C(=O)O | 20%
CCc1ccc(CCNc2ncnc3c2CCN(C(=O)C2CC2)C3)cc1 | 71.1%
CCN1CCn2c(C)cnc2C12CCN(C(=O)CC(C)C)CC2 | -0.182%
COc1ccc(OC)c(CN(C)c2ncc(S(N)(=O)=O)s2)c1 | -54.4%
N#Cc1nc(COc2ccc3c(c2)OCO3)oc1NC1CC1 | 47.1%
CCOC(=O)N1CCc2ccccc2C12CCNCC2 | 50.4%
CCN(CC)C(=O)Cc1csc(C(C)C)n1 | -4.4%
O=C(CN1CCN(CC(O)C2CC2)CC1)NCc1ccccc1Cl (stereo not drawn) | 17.6%
C[C@@H]1CN(Cc2ccoc2)C[C@]12CCN(CC(=O)N(C)C)C2=O | 23.5%
COC1CCN(C(=O)C2CCCC2)CC(=O)N(C)c2ccccc21 (stereo not drawn) | 33.6%
Cc1occc1CNC(=O)C1(C)CCCN(C(=O)c2ccccc2)C1 (stereo not drawn) | 58.3%
CNC(=O)C1CN(Cc2cc(C)on2)CCN(C2CCOCC2)C1 (stereo not drawn) | -3.94%
Cc1nccn1C1CCCN(C(=O)c2cc3c(F)cccc3[nH]2)C1 (stereo not drawn) | 42%
COc1ccc(OCc2nc(C(=O)N3CCCNC(=O)C3)co2)cc1 | 53.6%
NC(=O)Cn1c(CO)cnc1SCC(=O)NCc1ccccc1Cl | -20.8%
Nc1cc(-c2cc(C(=O)O)ccc2Cl)c2cc[nH]c2n1 | 15.2%
Cc1ccc(N2CCC3(CCCN(C(=O)c4cnccn4)C3)C2)nn1 (stereo not drawn) | 18.5%

SMILES | INHIBITION
CCCOCC1CCN(C(=O)c2cnc(C)nc2O)C1 (stereo not drawn) | 35.8%
CC(=O)N(Cc1ncc(C(C)C)o1)C1CCN(Cc2cc(C)on2)C1 (stereo not drawn) | 2.7%
CC(=O)N1[C@H](CN(C)C)C[C@@H]2CN(C(=O)c3ccsc3)CC[C@@H]21 | -24.5%
O=C(CCn1ccc2ccccc21)N1CCN(Cc2cccnc2)CC1 | 64.9%
COc1cccc(CNC(=O)c2nc3c(o2)CN(S(C)(=O)=O)C3)c1 | 52.6%
Cc1nn(C)c(C)c1NC(=O)c1cccc(CN2CCS(=O)(=O)CC2)c1 | 44.4%
CC(C)c1nn(C)c(N(C)C)c1CNC1CCOc2c(F)cccc21 (stereo not drawn) | -12.5%
Cc1ccc(CN2CCc3c(COCC4CC4)nn(C)c3C2)s1 | 59.3%
Cc1noc(C(C)SCc2ccccn2)n1 (stereo not drawn) | 14.3%
Cc1nc(CN2CCCn3cnc(COC(C)C)c3C2)cs1 | 66%
CC(C)c1nnc2n1CC(CNc1cnc3ccccc3n1)CC2 (stereo not drawn) | 43.4%
CC(C)N1[C@H](CN2CCCC2)C[C@@H]2CN(Cc3ccoc3)CC[C@@H]21 | -75.9%
O=C(Cc1ccc2c(c1)CCCC2)NCCc1ccccn1 | 70.7%
Nc1cc(-c2cccs2)nn(CC(=O)NCC2CCCCC2)c1=O | 6.32%
COCc1cnc2n1CCN(C(=O)c1cc3cc(Cl)ccc3o1)C2C (stereo not drawn) | 46.6%
Cc1cccc(CN2Cc3nccn3CC(CN3CCOCC3)C2)c1 (stereo not drawn) | 43.9%
Cn1cc(NC(=O)Cc2cccs2)c(=O)n(C)c1=O | -7.16%
CN(C)c1ccc(C(=O)N2CCN(c3cnccn3)CC2)cn1 | 2.1%
CC(C)c1ncncc1C(=O)NCCN1CCCCC1C (stereo not drawn) | 36.9%
Cc1nc2c(NC(CC(C)(C)C)c3cccnc3)ncnc2o1 (stereo not drawn) | 34.4%
Cc1nccn1CCC(=O)N1CCCN(CCCc2ccccc2)CC1 | 51.5%
O=C(c1ccncc1)N1CCC2(COc3ncccc3S(=O)(=O)N2)C1 (stereo not drawn) | 25.1%
Cc1ncccc1C(=O)Nc1cccc(Cn2ccccc2=O)c1 | 38.5%
Cn1cc(C(=O)N2CC[C@@H]3[C@@H]2CCN3c2ncc(F)cn2)cn1 | 2.4%
CCn1cnnc1CNC(=O)N1CCC(C)CC1 | -13.5%

SMILES | INHIBITION
CCCN(CC)C(=O)c1cc(Cn2c(C)nc3ccccc32)[nH]n1 | 75.7%
CC(=O)N1CC2(CCN(C(=O)C3CC3)CC2)c2cc(C)ccc21 | 84.5%
CC(C)CCn1cc(C(C(=O)O)N2CCCN(C3CCCC3)CC2)cn1 (stereo not drawn) | 33.9%
Cn1cc(C2CCCN2C(=O)COCCOc2ccccc2)cn1 (stereo not drawn) | 44.1%
O=C(NCC1CCOCC1)[C@@H]1C[C@@H]2CCN(Cc3ccco3)C[C@H]2O1 | 2.74%
COC(=O)c1sc(C(F)(F)F)cc1OC | 43.2%
COc1ccc(CNC(=O)CCSCc2csc(C)n2)cn1 | -12.2%
CN1CC(=O)N(c2cccc(F)c2)CC12CCN(CC1CCOCC1)C2 (stereo not drawn) | -4.23%
COCCN1CCC2(CC1)CCN(Cc1ccccn1)CC2 | -67.6%
Cc1ccccc1C1(CNC(=O)NC(C)c2nncn2C)CC1 (stereo not drawn) | 40.2%
CCc1nc(-c2ccc(NC(=O)N3CCCC3)cc2)no1 | -81%
CN(C)Cc1nc(C(C)(C)NC(=O)c2ccnn2C)no1 | 57.6%
c1cnc(C2CCCN(Cc3ccsc3)C2)cn1 (stereo not drawn) | 25.4%
Cc1ccccc1-c1noc(CN2CC(n3cccn3)C2)n1 | -33.7%
CN(C)C(=O)N1CCc2onc(C(=O)Nc3cccnc3)c2C1 | -40.5%
Cc1nc(Nc2ncc(C)s2)cc(C2CCCN2)n1 (stereo not drawn) | 67.15%
CCc1nc(C)c(C(=O)NCCN2CCN(C(C)=O)CC2)s1 | 22.3%
O=c1[nH]ncc(NCCOc2ccc3c(c2)CCC3)c1Cl | 77.1%
Nc1nc(CN2CCN(c3nccs3)CC2)cs1 | 22.3%
CN1C(=O)C2(CC(=O)Nc3c2cnn3C(C)(C)C)c2c(Cl)cccc21 (stereo not drawn) | 5.58%
Cc1ccc(CN2CCN(C(=O)CCc3nc(Cl)n[nH]3)CC2=O)cc1 | 29.4%
CN(C)CCN1CCCC12CCN(C(=O)c1cnccn1)CC2 | 24.9%
CS(=O)(=O)c1nccn1Cc1ccc(C(N)=O)cc1 | 19.2%
